This is part of a sample that, as a whole, favours compounds with a hit. Of some 83,000 tested, about 20% had one in any assay.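 A percent growth of 40 corresponds to 60% growth inhibition; 0 means no net growth; -100 means all cells died. Active threshold: below 10.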 Activity calls are given as the source filed them.

The test system of this test is U251 CNS. In words: NCI-60 one-dose screen, 48 h (100 = growth as untreated, 0 = no growth, -100 = all killed). Particulars: 10 µM. As to the method: Growth inhibition of the U251 human tumor cell line is measured as a screen for anti-cancer activity. Cells are grown in 96 well plates and exposed to the test compound for 48 hours. Compounds are tested at a single concentration, which is 10^-5 M for most compounds. The reported endpoint is percent growth (GI% or GIPRCNT), where numbers from 0 - 100% represent growth inhibition, and numbers from -100% - 0 represent cell death. For example, a value of 40 represents 60% growth inhibition. A value of 0 means no net growth occurred over the course of the experiment. A value of -40 indicates 40% of cells at the beginning of the experiment died by the end of the experiment. A value of -100 means all cells are dead at the end of the experiment.
NCI-60 Human Tumor Cell Lines Screen was performed using the standard one-dose NCI protocol, which is described in more detail at https://dtp.cancer.gov/discovery_development/nci-60/default.htm.
Compounds with GIPRCNT values below 10 were considered active. Activity score was based on GIPRCNT using the following formula: […]
Score is 0 for GIPRCNT values of 100 or above, 50 for GIPRCNT values of 0, and 100 for GIPRCNT values of -100.
Turning to `C[C@H](NC(=O)[C@@H]1CSSC[C@@H](NC(=O)Cc2nc3ccccc3cc2O)C(=O)NCC(=O)N1C)c1ccccc1`, the growth was 95.7% (inactive).
The figure for `COc1cc(CSc2nc3ccc(C)cc3c(=O)n2-c2ccccc2)cc(OC)c1OC` is 38.5% (inactive).
For `CCOC(=O)Cn1nnc(-c2ccc(OCc3ccccc3F)cc2)n1`, the growth is 99% (inactive).
`FC(F)(F)c1ccc(-c2cnc(Cl)nc2NC2CCCCCC2)cc1`: the growth was 5.17% (active).
The result for `COc1cccc(C(=O)N(c2ccc(F)c(F)c2)C(C(=O)NC(C)(C)C)c2cc3c(C)cc(C)cc3nc2Cl)c1` (stereo not given) reads 69% (inactive).
As for `Cc1ccc(S(=O)(=O)Oc2ccccc2-c2ccccc2)cc1`, the growth is 24.8% (inactive).
Turning to `O=S(=O)(NCCO)c1ccc(OCCOc2ccc(S(=O)(=O)NCCO)cc2)cc1`, the growth is 93.7% (inactive).
The result for `CC(C)=C1CCC(C)C/C1=N\N=C(N)N` (stereo not given) reads 96.5% (inactive); that for `Nc1nc2c(nnn2C2CC(O)C(CO)O2)c(=O)[nH]1` (stereo not given), 54.3% (inactive); that for `CC[C@@]1(C(N)=O)CC2C=CC1C2` (stereo not given in full), 113% (inactive).
The figure for `CCCC(C)c1ccc(OCCCCCCN2CCNCC2)cc1` (stereo not given) is -2.39% (active); for `CCOC(=O)Nc1ccc2c(c1)C(=O)N(CCOC)c1ccccc1O2` it is 39.3% (inactive); for `N#Cc1c(-c2ccccc2)nc(SCC(=O)N2CCOCC2)[nH]c1=O` it is 105% (inactive).
For the compound `CCSc1nc2c([nH]1)c(=O)n(C)c(=S)n2C`, the growth is 105% (inactive).
The figure for `CC(CNC(Cc1ccccc1)c1ccccc1)NC(Cc1ccccc1)c1ccccc1` (stereo not given) is 34.3% (inactive).
The figure for `CCOC(=O)c1c(C)n(-c2ccc(Cl)cc2)c2ccc(OC(=O)/C=C/c3ccccc3)cc12` is 83.2% (inactive); for `O=C(O)CCCCSCCCCC(=O)O` it is 93.3% (inactive); for `Cn1c([N+](=O)[O-])cnc1C=C1C(=O)c2ccccc2C1=O` it is 57.2% (inactive).
As for `COc1ccc(Cn2cc3c(c2-c2cc(OC)c(OC)c(OC)c2)CCc2cnoc2-3)cc1[N+](=O)[O-]`, the growth was 39.8% (inactive).
The figure for `COC(=O)[C@]12CC[C@@H](C)[C@H](C)[C@@H]1C1=CC[C@@H]3[C@@]4(C)C/C(=N\O)[C@H](O)[C@@]5(C)COC(=C45)C[C@@]3(C)[C@]1(C)CC2` is -96.4% (active); for `CC(=O)Nc1nc(C)c(C(=O)N/N=C/c2cccn2C)s1` it is 103% (inactive); for `CCOC(=O)c1cc2c(n1Cc1cccc(OC)c1)-c1oncc1CC2` it is 22.4% (inactive).
The figure for `O=C(NC1CCN(Cc2ccccc2)CC1)c1cc(-c2ccncc2)nc2ccc(Cl)cc12` is 7.4% (active); for `CCOC(=O)[C@@H]1[C@H](c2ccccc2)[C@H]([N+](=O)[O-])[C@H](c2cn(-c3ccccc3)nc2C)N1Cc1ccccc1` it is 51.2% (inactive).
The figure for `N/C(=N\O)c1cn(C2OC(CO)C(O)C2O)c2ncnc(N)c12` (stereo not given) is 10.7% (inactive).
For `O=[N+]([O-])c1ccc(S(=O)(=O)OCCCCOS(=O)(=O)c2ccc([N+](=O)[O-])cc2)cc1`, the growth is 104% (inactive).
Turning to `COc1ccc(-c2nc(-c3nc4ccc(C)cc4[nH]3)c3ccccn23)cc1`, the growth is 42.6% (inactive).
On to `CNC(=S)Sc1ccc([N+](=O)[O-])cc1[N+](=O)[O-]`, for which the growth is 72.5% (inactive).
As for `CCCCCCCCCCCCCCCCn1cc[n+](C)c1`, the growth is -70% (active).
The figure for `c1ccc(C2CCCCC2)c(OCCCCCN2CCNCC2)c1` is 26.1% (inactive); for `COc1ccc(-c2nc3sc(-c4ccccc4)c(-c4ccccc4)n3c2/C=C/c2ccc(F)cc2)cc1` it is 99.3% (inactive); for `COc1ccc(-c2csc(-c3cc(Cl)cc(Cl)c3Cl)n2)cc1` it is 93.3% (inactive).
Regarding `O=C(Nc1ccc(OCc2nnc(-c3ccccc3)o2)c(F)c1)Nc1ccc(Cl)c(Cl)c1`, the growth was 50.5% (inactive).
In the case of `CCn1nc(-c2ccc(C(=O)OC)cc2)nc2c(=O)n(C)c(=O)nc1-2`, the growth is 41.5% (inactive).
The result for `CC(=O)c1c(O)cc2c3c1OC(C)(C)C1CCC(C)(CC31)O2` (stereo not given) reads 102% (inactive); that for `C#CCn1c(-c2cccc(OCCCCl)c2)nc2c1c(=O)n(C)c(=O)n2C`, 90.7% (inactive).
In the case of `N#CN1CC[C@H](C(=O)Nc2ncc(-c3ccncc3)s2)C1`, the growth is 1.7% (active).
In the case of `COc1ccc(-c2nc(-c3ccccc3)c(-c3ccccc3)[nH]2)cc1OC1CCCC1`, the growth is 39.1% (inactive).
On to `CC(Oc1ccc(Cl)cc1)c1ccccc1` (stereo not given), for which the growth is 102% (inactive).
For `O=C1/C(=C/c2ccc([N+](=O)[O-])s2)Oc2ccc(Cl)cc21`, the growth was -65.4% (active).

(Values after PubChem BioAssay (NCI).)
